Reference: PubChem BioAssay (Tox21)
A number with no mark means an inactive call. Entries that show only a call come without a potency. Activity calls are given as the source filed them. Calls follow the shape of the dose curve; as a rule, active = well fitted activation curve with a large enough effect in the repeat runs; inconclusive = weak or mixed curves; inactive = flat fitted curve, though single readings scatter.

Assay: Caspase-3/7 induction in CHO-K1 cells by small molecules, qHTS assay (AID 1346980); also: nearly all actives have a fitted effect of over 15% in size
Details: CHO-K1 caspase-3/7 induction, Caspase-Glo luminescence, 17 h; series mostly up to 92.4 µM
Text: National Center for Advancing Translational Sciences [NCATS]
NIH Chemical Genomics Center [NCGC]
U.S. Environmental Protection Agency [EPA]
National Institutes of Environmental Health Sciences [NIEHS]
National Toxicology Program [NTP]
Apoptosis is a process of programmed cell death and plays a central role in the development of multicellular organisms. It is a highly regulated process and induces cell death by activating caspases, which are the members of cysteine aspartic acid-specific protease (caspase) family. Caspases involved in apoptosis are classified by their mechanism of action as initiator caspases (caspase-2, -8, -9 and -10) and executioner caspases (caspase-3, -6, and -7). Inhibition of apoptosis results in number of cancers, autoimmune diseases, inflammatory diseases and viral infection. To identify small molecule compounds that induce apoptosis, a homogeneous, luminescent Caspase-Glo 3/7 assay was used. Wild type CHO-K1 cells were used to screen Tox21 libraries for identifying caspase-3/7 activity inducers.
CHO-K1 cells were dispensed at 1,500 per well in 5uL of culture medium into white solid bottom 1536-well plates (Corning Life Sciences, Corning, NY) using a Multidrop Combi (Thermo Scientific, Waltham, MA) dispenser. The assay plates were incubated at 37 C and 5% CO2 for 5hr, and then 23nL of compounds dissolved in DMSO and positive control were transferred using a Pintool station (Wako, San Diego, CA). The assay plates were incubated at 37C and 5% CO2 for 17hr. For caspase-3/7 activity read, 4uL of Caspase-Glo 3/7 reagent (Promega Corporation, Madison, WI) was added to each well of the assay plates using Flying Reagent Dispenser (FRD, Aurora Discovery, San Diego, CA) and incubated the assay plates at room temperature for 30min. The luminescence signal was quantified using a ViewLux plate reader (Perkin Elmer, Shelton, CT).
Potency is read from the fitted curve at half-maximal effect.

Row | SMILES | Potency | caspase-3/7 activation
1 | C=CC(=O)OCC(C)OCC(C)OCC(C)OC(=O)C=C (stereo not given) | 24.3 µM (active) | 
2 | Cc1ccc(C(C)c2ccc(C)c(C)c2)cc1C | inactive | 
3 | CC[C@]12CCCN3CCc4c(n(c5ccccc45)C(=O)C1)[C@@H]32 | inactive | 
4 | C1=Cc2ccccc2C1 | inactive | 
5 | CN(C)CCCOc1nn(Cc2ccccc2)c2ccccc12 | inactive | 
6 | CCc1nn(C2CCCCC2)c2cc(C3(C#N)CCC(C(=O)O)CC3)ccc12 (stereo not given) | inactive | 
7 | CC(C)c1ccc2c(C(C)C)cc(C(C)C)c(S(=O)(=O)O)c2c1 | inactive | 
8 | CCCCCCCCCCCCC(=O)O | inactive | 
9 | CCCC(=O)OCC | inactive | 
10 | Cc1ccc2c(ccc3ccccc32)c1 | inactive | 
11 | COC(Cc1ccccc1)OC | inactive | 
12 | CCCCOCCOCCOCCOCCO | inactive | 
13 | Cn1c(N)nc2nc[nH]c2c1=O | inactive | 
14 | C=C(C)C(=O)OC(C)C | inactive | 
15 | CCCCc1cc2ccccc2c(OCCN(C)C)n1 | inactive | 
16 | Cc1cc(NC(=O)C(=O)O)cc(C)c1Oc1ccc(O)c2c1CCC2 | inactive | 
17 | CCOC(=S)SSC(=S)OCC | inactive | 
18 | CC(=O)/C(C)=C/C1C(C)=CCCC1(C)C (stereo not given) | inactive | 
19 | CCOC(=O)C1=C(C)NC(C)=C(C(=O)OC)C1c1cccc([N+](=O)[O-])c1 (stereo not given) | inactive | 
20 | CCCCCCCCCCCCCCCCCBr |  | -0.258% [at 19 µM]

Row | SMILES | Potency | caspase-3/7 activation
21 | O=C1c2cccc(O)c2C(=O)c2c(O)cc(CO)cc21 | inactive | 
22 | CCCCOc1cc(C(=O)OCCN(CC)CC)ccc1N | inactive | 
23 | OCC1CC2CC1C1CCC(CO)C21 (stereo not given) | inactive | 
24 | CCCOc1ccc2nc(NC(=O)OC)[nH]c2c1 | inactive | 
25 | O=C(c1ccccc1)c1ccc2n1CCC2C(=O)O (stereo not given) | inactive | 
26 | CNCC[C@@H](Oc1ccccc1C)c1ccccc1 | inactive | 
27 | CC(=O)O[C@@H]1C(=O)O[C@@H]2[C@H]1OC(=O)[C@@H]2OC(C)=O | inactive | 
28 | CC(C)CCCCCCOC(=O)c1ccc(C(=O)OCCCCCCC(C)C)c(C(=O)OCCCCCCC(C)C)c1 | inactive | 
29 | FC(F)(F)C(F)(F)C(F)(F)C(F)(F)C(F)(F)C(F)(F)CCI | inactive | 
30 | N=C(N=C(N)N)N1CCOCC1 | inactive | 
31 | CC(=O)OC/C=C/c1ccccc1 | inactive | 
32 | C1CCC2OC2C1 (stereo not given) | inactive | 
33 | CC(C)(Oc1ccc(Cl)cc1)C(=O)OCCCOC(=O)C(C)(C)Oc1ccc(Cl)cc1 | inactive | 
34 | COc1ccc2[nH]c(S(=O)Cc3ncc(C)c(OC)c3C)nc2n1 (stereo not given) | inactive | 
35 | CC(C)(C)c1cc(CO)cc(C(C)(C)C)c1O | inactive | 
36 | CC1=CC(=O)/C(=C(/C)O)C(=O)O1 | inactive | 
37 | COc1ccc(C(C)=O)cc1 | inactive | 
38 | CCN(CC)C(C)CN1c2ccccc2Sc2ccccc21 (stereo not given) | inactive | 
39 | Cl/C(=C\n1cncn1)c1ccc(Cl)cc1Cl | inactive | 
40 | O=S1(=O)c2cccc3cccc(c23)N1CCCN1CCN(c2ccc(F)cc2)CC1 | inactive | 
